From the supplement of paper PMC11732987, “Enantioselective OTUD7B fragment discovery through chemoproteomics screening and high-throughput optimisation” (Communications Chemistry, 2025)

Columns and labels:
Assay in all cases: log2 ratio of Biotin-Ahx-Ub-VS probe labelling (fragment/DMSO); higher = less target engagement (more negative = stronger competition), active = hit call of the paper (q ≤ 0.05, log2 ratio ≤ -1)
Settings in all cases: compound concentration: 200 uM; treatment time: 3 h
[1] = target: T1, ALG13 (UniProt Q9NP73)
T1 sequence (whole entry): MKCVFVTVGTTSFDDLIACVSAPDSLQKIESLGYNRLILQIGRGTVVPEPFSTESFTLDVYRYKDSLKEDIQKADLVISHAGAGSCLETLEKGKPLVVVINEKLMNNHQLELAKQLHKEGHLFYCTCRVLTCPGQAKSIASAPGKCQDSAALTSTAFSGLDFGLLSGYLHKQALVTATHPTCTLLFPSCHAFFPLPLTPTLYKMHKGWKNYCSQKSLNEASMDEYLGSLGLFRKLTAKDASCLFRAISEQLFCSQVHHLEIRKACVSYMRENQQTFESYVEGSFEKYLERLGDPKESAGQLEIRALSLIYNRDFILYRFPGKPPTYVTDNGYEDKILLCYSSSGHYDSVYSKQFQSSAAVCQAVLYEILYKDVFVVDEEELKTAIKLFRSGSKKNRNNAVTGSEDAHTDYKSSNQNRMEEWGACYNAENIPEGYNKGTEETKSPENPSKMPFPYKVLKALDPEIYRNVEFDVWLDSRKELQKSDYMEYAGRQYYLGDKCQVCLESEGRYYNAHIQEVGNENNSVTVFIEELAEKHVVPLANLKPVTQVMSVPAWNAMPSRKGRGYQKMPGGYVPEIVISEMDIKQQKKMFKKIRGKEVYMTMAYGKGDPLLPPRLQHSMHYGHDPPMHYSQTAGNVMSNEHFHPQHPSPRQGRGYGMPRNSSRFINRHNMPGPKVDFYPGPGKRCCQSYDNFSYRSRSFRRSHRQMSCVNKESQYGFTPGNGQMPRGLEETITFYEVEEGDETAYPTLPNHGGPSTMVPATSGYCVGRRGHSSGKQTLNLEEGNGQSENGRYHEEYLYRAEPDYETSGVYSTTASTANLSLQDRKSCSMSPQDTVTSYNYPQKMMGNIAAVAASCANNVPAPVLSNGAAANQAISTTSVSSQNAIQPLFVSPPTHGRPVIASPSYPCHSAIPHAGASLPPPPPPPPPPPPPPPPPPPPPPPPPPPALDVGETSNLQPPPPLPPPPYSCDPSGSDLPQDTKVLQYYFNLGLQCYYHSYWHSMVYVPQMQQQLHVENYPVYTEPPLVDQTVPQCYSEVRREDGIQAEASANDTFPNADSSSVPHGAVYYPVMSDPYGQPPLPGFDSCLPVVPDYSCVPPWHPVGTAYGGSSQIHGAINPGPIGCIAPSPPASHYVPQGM
How it was run: (§1)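 Fragment (200 µM) or vehicle was incubated for 3 h with triplicate HEK293T lysate samples of 495 µg, which were then treated with Biotin-Ahx-Ub-VS at 0.5 µM final for 1 h. Labelled DUBs were enriched on NeutrAvidin, digested with LysC and trypsin, and analysed by diaPASEF LC-MS/MS. Values are average log2 fragment/vehicle ratios from an unpaired t-test on global-median-normalised Spectronaut label-free quantities, using proteins with ≥2 unique peptides.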

[2] = target: ATXN3 (UniProt P54252)
Sequence of ATXN3 (P54252 whole entry): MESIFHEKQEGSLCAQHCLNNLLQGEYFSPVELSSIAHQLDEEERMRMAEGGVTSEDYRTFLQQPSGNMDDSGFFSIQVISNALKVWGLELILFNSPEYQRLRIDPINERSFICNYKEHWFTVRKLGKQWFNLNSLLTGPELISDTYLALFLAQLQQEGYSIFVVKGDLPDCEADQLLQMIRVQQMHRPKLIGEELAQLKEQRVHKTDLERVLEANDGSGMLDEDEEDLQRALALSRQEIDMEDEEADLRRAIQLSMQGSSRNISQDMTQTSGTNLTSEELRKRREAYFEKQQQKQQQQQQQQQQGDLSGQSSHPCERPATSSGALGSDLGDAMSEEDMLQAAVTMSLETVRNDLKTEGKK
How it was run: as §1

[3] = target: T2, BAP1 (UniProt Q92560)
T2 sequence (whole entry): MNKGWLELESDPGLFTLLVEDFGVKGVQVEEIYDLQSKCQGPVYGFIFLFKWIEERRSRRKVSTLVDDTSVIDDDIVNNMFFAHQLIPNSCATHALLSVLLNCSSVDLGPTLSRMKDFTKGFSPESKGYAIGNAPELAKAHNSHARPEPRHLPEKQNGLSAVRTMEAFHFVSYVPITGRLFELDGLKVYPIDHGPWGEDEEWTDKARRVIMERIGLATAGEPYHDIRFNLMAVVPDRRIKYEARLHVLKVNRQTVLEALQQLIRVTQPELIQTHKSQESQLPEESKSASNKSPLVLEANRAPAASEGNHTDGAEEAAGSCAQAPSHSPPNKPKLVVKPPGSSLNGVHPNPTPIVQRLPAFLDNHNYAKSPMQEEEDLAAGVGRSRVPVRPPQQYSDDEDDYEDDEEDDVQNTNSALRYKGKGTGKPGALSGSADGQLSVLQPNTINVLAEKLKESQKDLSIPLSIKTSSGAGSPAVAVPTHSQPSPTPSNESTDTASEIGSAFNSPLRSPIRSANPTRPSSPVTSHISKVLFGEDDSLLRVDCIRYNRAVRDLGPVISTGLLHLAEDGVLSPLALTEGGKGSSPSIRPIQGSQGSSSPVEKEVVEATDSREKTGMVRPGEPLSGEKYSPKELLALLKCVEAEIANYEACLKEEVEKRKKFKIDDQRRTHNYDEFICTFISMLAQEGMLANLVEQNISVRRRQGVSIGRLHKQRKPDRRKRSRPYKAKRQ
How it was run: as §1

[4] = target: EIF3F (UniProt O00303)
Sequence of EIF3F (O00303 whole entry): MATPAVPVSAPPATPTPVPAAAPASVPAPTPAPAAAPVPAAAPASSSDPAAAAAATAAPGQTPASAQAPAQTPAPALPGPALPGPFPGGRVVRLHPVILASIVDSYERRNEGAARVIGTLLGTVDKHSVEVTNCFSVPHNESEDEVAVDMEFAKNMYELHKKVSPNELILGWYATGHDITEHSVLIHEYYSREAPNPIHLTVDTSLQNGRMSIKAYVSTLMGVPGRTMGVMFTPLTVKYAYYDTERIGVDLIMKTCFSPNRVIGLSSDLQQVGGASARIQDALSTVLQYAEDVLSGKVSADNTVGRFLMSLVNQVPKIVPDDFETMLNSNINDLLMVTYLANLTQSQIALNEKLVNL
How it was run: as §1

[5] = target: EIF3H (UniProt O15372)
Sequence of EIF3H (O15372 whole entry): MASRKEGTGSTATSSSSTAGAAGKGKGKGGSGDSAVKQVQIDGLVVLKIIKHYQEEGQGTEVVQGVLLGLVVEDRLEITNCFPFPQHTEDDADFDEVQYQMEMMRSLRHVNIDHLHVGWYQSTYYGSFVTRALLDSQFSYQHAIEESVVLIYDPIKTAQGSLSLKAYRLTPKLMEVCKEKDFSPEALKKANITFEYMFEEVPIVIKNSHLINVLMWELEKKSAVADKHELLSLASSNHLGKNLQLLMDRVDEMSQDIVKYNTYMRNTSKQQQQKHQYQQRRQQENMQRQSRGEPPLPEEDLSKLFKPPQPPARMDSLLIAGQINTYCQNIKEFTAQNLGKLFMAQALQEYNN
How it was run: as §1

[6] = target: T3, FAM105A (UniProt Q9NUU6)
T3 sequence (whole entry): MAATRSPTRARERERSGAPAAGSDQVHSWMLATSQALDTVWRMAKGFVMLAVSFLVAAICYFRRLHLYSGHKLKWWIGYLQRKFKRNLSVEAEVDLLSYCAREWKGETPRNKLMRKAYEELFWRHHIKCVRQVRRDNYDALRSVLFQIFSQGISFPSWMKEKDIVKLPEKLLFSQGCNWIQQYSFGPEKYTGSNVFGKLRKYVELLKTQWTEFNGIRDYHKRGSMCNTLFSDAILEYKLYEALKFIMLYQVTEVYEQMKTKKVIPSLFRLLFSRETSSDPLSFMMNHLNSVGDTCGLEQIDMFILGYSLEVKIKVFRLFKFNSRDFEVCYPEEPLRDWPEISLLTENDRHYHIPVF
How it was run: as §1

[7] = target: OTUB1 (UniProt Q96FW1)
Sequence of OTUB1 (Q96FW1 whole entry): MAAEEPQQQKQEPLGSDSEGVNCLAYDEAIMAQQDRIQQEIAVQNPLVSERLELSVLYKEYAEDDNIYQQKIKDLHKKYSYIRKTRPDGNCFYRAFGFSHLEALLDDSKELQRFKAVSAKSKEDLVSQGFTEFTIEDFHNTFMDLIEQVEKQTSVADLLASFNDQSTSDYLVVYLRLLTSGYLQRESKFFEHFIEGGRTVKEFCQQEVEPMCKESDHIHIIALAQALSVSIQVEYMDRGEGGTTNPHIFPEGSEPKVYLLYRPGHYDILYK
How it was run: as §1

[8] = target: T4, OTUD4 (UniProt Q01804)
T4 sequence (whole entry): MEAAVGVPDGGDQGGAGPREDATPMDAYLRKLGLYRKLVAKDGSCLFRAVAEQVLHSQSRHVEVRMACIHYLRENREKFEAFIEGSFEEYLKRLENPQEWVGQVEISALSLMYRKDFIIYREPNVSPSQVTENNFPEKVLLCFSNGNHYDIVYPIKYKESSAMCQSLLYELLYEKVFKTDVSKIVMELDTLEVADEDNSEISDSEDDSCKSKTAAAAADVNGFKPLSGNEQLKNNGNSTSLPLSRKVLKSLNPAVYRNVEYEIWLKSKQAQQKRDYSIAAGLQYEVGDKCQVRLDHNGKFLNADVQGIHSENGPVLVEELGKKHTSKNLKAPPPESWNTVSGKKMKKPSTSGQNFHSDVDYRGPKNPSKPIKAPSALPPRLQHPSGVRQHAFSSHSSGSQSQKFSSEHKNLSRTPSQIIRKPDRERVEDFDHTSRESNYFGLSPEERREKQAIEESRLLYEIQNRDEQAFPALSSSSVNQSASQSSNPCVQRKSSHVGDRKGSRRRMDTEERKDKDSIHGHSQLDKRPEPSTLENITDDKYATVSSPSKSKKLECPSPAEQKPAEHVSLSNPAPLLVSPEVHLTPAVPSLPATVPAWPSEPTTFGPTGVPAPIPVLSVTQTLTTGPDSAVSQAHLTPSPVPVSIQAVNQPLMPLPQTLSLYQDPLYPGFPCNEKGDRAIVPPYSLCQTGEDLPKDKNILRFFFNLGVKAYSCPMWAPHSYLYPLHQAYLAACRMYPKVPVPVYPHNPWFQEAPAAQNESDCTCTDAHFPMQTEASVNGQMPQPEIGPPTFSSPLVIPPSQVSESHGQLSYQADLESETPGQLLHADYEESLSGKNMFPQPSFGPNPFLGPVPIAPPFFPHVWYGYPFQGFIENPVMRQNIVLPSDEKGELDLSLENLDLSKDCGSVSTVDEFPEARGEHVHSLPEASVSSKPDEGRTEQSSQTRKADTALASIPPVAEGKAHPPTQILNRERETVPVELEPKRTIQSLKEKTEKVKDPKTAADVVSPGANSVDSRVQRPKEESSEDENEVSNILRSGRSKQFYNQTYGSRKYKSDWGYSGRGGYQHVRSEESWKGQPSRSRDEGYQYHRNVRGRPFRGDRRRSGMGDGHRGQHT
How it was run: as §1

[9] = target: T5, OTUD5 (UniProt Q96G74)
T5 sequence (whole entry): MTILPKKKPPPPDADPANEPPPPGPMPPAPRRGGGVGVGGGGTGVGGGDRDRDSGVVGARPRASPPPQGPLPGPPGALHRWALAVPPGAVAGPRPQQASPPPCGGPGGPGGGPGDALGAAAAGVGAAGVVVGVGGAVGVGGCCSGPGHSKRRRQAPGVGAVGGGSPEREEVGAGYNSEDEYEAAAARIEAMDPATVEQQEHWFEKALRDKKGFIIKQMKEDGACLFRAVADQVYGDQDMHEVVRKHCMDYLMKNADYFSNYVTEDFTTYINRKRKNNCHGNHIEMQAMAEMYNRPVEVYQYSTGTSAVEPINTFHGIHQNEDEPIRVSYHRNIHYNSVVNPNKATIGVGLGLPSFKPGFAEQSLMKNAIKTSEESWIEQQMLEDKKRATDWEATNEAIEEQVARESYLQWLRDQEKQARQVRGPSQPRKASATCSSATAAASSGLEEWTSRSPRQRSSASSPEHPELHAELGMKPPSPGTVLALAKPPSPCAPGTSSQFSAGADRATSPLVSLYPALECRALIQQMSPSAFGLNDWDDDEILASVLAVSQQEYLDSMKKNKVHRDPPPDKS
How it was run: as §1

Measured: log2 ratio of Biotin-Ahx-Ub-VS probe labelling

Cc1n[nH]c2c1CN(C(=O)CCl)CC2
inactive: [1] 0.0341 | [2] -0.888 | [3] -1.1 | [4] -0.389 | [5] 0.366 | [6] 0.0256 | [7] -0.0671 | [8] -0.753
active: [9] -1.05
